Measured values reported in PubChem BioAssay AID1159580 (chemical genetic matrix, 2015).
Out of some 5,500 compounds screened, about 2,000 (36%) were called active. Inconclusive results (about 18%) are left out. Rule as the data show it: active = normalized growth mostly below about 0.91 (no sharp cut-off); inconclusive = no clear call, values can overlap the other calls; inactive = mostly above about 0.92. This is one part of the list.

Experiment: chemical genetic growth profiling, strain panel (AID 1159580);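 also: tested at 20 µM; growth read once vehicle control cultures reached saturation at 30 °C; 1 = growth at the plate median or of vehicle wells; lower values mean less growth of the strain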
Conditions: S. cerevisiae deletion strains, growth OD

Measured: normalized growth

O=c1[nH]c2cc([N+](=O)[O-])c([N+](=O)[O-])cc2[nH]c1=O
inactive: locus YAL013W, strain DEP1, hits give low values 0.998 | locus YAL040C, strain CLN3, hits give low values 1.03 | locus YCL061C, strain MRC1 (second series), hits give low values 1 | locus YDR363W, strain ESC2, hits give low values 0.986 | locus YER002W, strain NOP16, hits give low values 0.996 | locus YGR078C, strain PAC10, hits give low values 1 | locus YGR229C, strain SMI1, hits give low values 0.977 | locus YJR075W, strain HOC1, hits give low values 0.987 | locus YMR263W, strain SAP30, hits give low values 1 | locus YNL128W, strain TEP1, hits give low values 1.01 | locus YNL153C, strain GIM3, hits give low values 1.01 | locus YNL175C, strain NOP13, hits give low values 1.01 | locus YNL197C, strain WHI3, hits give low values 0.989 | locus YNL224C, strain SQS1, hits give low values 0.989 | locus YNL322C, strain KRE1, hits give low values 0.986 | locus YOR083W, strain WHI5 (second series), hits give low values 0.969 | locus YPL055C, strain LGE1, hits give low values 0.988 | locus YPL241C, strain CIN2, hits give low values 1
